# Activity calls are given as the source filed them.
# How the values were obtained:
# Albumin (Bos taurus) = Albumin (Bos taurus) (UniProt P02769); assay: compounds binding labelled BSA control protein – biochemical, small-molecule microarray, Alexa647 label, 635/667 nm fluorescence, artefact control for SMM control protein annotation, profiling panel (AID 1118); settings: BSA-A647 binding, fluorescence 635 nm, higher = more signal;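 also: score merges 667 nm emission intensity and signal-to-noise per printed compound spot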
# Sequence of Albumin (Bos taurus) (P02769 whole entry, looked up): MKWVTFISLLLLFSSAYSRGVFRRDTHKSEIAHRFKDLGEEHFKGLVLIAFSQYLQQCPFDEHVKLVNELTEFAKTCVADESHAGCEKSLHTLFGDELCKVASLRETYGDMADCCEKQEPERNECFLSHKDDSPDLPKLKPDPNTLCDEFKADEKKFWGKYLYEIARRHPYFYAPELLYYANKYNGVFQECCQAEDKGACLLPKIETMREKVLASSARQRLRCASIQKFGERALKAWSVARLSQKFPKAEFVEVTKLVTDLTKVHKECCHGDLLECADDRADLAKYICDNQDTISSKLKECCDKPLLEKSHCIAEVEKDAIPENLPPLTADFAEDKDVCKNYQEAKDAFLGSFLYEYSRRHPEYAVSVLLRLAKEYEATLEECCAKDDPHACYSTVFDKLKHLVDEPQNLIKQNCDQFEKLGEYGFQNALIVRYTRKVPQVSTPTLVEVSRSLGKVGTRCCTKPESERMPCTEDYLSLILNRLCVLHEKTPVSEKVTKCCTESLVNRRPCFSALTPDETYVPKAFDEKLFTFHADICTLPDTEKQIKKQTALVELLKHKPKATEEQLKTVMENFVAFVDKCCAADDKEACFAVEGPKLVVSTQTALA
# [1] = probe aXIP binding to arrayed compounds – biochemical, NeuroSMM set, 635/667 nm fluorescence, primary screen (AID 1119); settings: small-molecule microarray, higher = more signal, called active from +8 up or from −8 down;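 also: probe is the protein aXip251-270 applied at 1 µg/mL to compound-printed slides; binding of probe to printed compounds measured as 667 nm fluorescence plus signal to noise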
# [2] = probe aNOTCH3 binding on compound microarray – biochemical, small-molecule microarray, 635/667 nm fluorescence, primary screen (AID 1120); settings: higher = more signal;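 also: probe is a biotin-tagged antibody raised against NOTCH3 rather than NOTCH3 protein; score merges spot fluorescence near 667 nm with spot signal to noise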
# [3] = probe aNOTCH2 binding on compound microarray – biochemical, small-molecule microarray, 635/667 nm fluorescence, primary screen (AID 1121); settings: higher = more signal;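 also: score merges feature fluorescence read at 667 nm with its signal to noise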
# [4] = biological target: Carbonic anhydrase 2 (Homo sapiens) (UniProt P00918); assay: compounds binding carbonic anhydrase 2 – biochemical, small-molecule microarray, Alexa647-labelled CAII, profiling panel (AID 1122); settings: CAII-A647 binding fluorescence, higher = more signal
# [5] = COS7 lysate on small-molecule microarray, probe aHis, 635 nm (AID 1123); settings: COS7 cell lysate, fluorescence, higher = more signal;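 also: z-score combines 667nm fluorescence intensity with signal-to-noise per printed compound spot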
# [6] = probe aLAP1 signal on lysate-treated microarray – cell lysate, small-molecule microarray, COS7 lysate, primary screen (AID 1124); settings: probe aLAP1, fluorescence, higher = more signal;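 also: lysate comes from COS7 cells expressing LAP1 and is applied at 0.3 µg/mL; score merges spot fluorescence near 667 nm with signal-to-noise over triplicate slides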
# Sam68 (KHDRBS1) = assay: compounds binding KHDRBS1 protein – biochemical, small-molecule microarray, 635 nm fluorescence, primary screen (AID 1125); settings: higher = more signal;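 also: score merges 667 nm channel intensity with signal to noise over triplicate slides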
# [7] = system: Chordin-like protein 2 (CHRDL2); assay: compounds binding chordin-like 2 – biochemical, small-molecule microarray, 635 nm fluorescence, primary screen (AID 1126); settings: fluorescence 635 nm, higher = more signal;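 also: printed compound slides probed with Chrdl2 protein at 4 µg/mL for 1 h at 4 C; score merges 667 nm emission intensity with signal to noise over three replicate slides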
# [8] = biological target: Concanavalin-A (Canavalia ensiformis) (UniProt P02866); assay: compounds binding concanavalin A lectin – biochemical, small-molecule microarray, Alexa647 label, 635 nm, artefact control for SMM control protein annotation, primary screen (AID 1127); settings: ConA-A647 binding fluorescence, higher = more signal;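 also: z combines 667 nm emission intensity with signal-to-noise across three replicate slides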
# Sequence of Concanavalin-A (Canavalia ensiformis) (P02866 whole entry, looked up): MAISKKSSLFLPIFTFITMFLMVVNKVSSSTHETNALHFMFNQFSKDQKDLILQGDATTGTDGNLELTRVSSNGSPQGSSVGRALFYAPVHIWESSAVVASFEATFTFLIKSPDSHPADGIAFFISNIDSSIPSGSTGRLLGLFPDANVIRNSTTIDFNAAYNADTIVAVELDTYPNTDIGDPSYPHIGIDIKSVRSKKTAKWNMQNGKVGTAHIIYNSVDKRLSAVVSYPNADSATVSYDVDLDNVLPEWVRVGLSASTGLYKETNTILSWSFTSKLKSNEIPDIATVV
# [9] = compounds binding Alexa647 anti-His antibody – biochemical, small-molecule microarray, 635 nm fluorescence, artefact control for SMM control protein annotation, primary screen (AID 1128); settings: higher = more signal;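 also: score merges feature fluorescence with signal-to-noise for each printed compound spot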
# [10] = system: Human papillomavirus type 1a E7 protein (residues 1-88); assay: HPV1a E7 small-molecule binders, primary screen, biochemical, small-molecule microarray, residues 1-88, 635 nm (AID 1129); settings: small-molecule microarray binding, fluorescence 635 nm; higher = more signal
# [11] = biological target: Focal adhesion kinase 1 (Homo sapiens) (UniProt Q05397); assay: PTK2 protein binding on printed compound slides – biochemical, small-molecule microarray, 635/667 nm fluorescence, BSA, DTT, primary screen (AID 1130); settings: 635 nm fluorescence, higher = more signal;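 also: composite of spot emission at 667 nm and signal to noise over triplicate slides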
# Sequence of Focal adhesion kinase 1 (Homo sapiens) (Q05397 whole entry, looked up): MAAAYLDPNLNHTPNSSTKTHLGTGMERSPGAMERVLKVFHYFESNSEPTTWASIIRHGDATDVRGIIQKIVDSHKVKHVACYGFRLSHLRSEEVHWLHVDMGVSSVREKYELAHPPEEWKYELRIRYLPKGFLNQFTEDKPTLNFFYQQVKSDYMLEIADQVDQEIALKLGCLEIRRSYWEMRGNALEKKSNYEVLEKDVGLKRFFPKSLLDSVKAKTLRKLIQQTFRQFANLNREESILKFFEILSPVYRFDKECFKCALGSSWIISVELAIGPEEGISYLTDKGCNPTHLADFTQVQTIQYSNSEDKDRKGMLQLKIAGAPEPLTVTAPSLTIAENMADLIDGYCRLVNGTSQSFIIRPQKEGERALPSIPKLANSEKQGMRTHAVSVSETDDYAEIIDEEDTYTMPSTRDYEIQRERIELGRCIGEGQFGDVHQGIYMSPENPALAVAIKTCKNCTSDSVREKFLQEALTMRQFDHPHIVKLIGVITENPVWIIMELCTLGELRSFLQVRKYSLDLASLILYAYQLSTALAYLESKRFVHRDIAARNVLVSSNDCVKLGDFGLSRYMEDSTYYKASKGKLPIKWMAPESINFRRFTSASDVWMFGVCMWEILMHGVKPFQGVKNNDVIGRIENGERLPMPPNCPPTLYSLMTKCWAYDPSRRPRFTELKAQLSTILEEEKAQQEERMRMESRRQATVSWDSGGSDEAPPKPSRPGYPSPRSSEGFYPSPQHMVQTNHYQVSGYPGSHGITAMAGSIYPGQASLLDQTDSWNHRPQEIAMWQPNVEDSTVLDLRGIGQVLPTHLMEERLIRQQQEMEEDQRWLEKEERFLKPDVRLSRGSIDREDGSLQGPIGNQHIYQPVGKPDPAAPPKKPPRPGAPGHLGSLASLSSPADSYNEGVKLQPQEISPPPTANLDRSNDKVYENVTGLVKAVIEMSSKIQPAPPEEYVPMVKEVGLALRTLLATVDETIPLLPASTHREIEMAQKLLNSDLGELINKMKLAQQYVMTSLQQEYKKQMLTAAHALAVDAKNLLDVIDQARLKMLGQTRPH
# [12] = system: Fibrinogen (Alexa647-labelled); assay: Alexa647-fibrinogen binding to printed small molecules – biochemical, small-molecule microarray, 635/667 nm fluorescence, artefact control for SMM control-protein annotation, profiling panel (AID 1131); settings: fibrinogen-A647 binding fluorescence, higher = more signal;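 also: z-score merges 667 nm fluorescence with per-spot signal-to-noise over triplicate slides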
# [13] = biological target: Follistatin (Homo sapiens) (UniProt P19883); assay: FST protein binding to printed compounds – biochemical, small-molecule microarray, 635/667 nm fluorescence, primary screen (AID 1132); settings: 635 nm fluorescence, higher = more signal
# Sequence of Follistatin (Homo sapiens) (P19883 whole entry, looked up): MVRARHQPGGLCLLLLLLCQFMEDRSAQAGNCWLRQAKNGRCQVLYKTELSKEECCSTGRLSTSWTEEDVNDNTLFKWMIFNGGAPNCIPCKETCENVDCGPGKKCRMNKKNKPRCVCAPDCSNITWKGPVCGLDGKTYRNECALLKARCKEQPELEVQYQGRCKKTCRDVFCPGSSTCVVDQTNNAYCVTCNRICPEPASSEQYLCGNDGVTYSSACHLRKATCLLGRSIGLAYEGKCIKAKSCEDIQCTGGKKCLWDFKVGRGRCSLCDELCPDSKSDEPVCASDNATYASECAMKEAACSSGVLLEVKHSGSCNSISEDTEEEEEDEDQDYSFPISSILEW
# [14] = biological target: Fibroblast growth factor 2 (Homo sapiens) (UniProt P09038); assay: basic fibroblast growth factor binding to printed compounds – biochemical, small-molecule microarray, 635/667 nm fluorescence, primary screen (AID 1133); settings: FGF2, fluorescence 635/667, higher = more signal
# Sequence of Fibroblast growth factor 2 (Homo sapiens) (P09038 whole entry, looked up): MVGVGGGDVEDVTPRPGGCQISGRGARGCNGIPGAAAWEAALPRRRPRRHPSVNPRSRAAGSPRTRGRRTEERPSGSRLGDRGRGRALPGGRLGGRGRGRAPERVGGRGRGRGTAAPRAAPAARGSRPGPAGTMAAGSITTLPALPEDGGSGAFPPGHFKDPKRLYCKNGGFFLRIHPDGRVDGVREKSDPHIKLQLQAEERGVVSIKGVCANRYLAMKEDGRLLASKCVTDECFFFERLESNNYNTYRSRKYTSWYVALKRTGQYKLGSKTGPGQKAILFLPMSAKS
# [15] = JC-1 mitochondrial potential readout, lung cancer cells – cell-based, A549, JC-1 fluorescence, basal, 24 h, 100 nL, profiling panel (AID 1138); settings: higher = more signal;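 also: A549 lung adenocarcinoma cells under basal conditions with no added stimulus; test concentration not given here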
# Lefty1 = Lefty1 protein binding to printed compounds – biochemical, small-molecule microarray, 635/667 nm fluorescence, primary screen (AID 1139); settings: fluorescence 635/667, higher = more signal
# [16] = system: wheat germ agglutinin (Triticum aestivum), Alexa647-labelled; assay: Alexa647-WGA lectin binding to printed small molecules – biochemical, small-molecule microarray, 635/667 nm fluorescence, artefact control for SMM control-protein annotation, profiling panel (AID 1140); settings: WGA-A647 binding, 635 nm fluorescence, higher = more signal;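 also: score merges 667 nm feature emission with signal to noise over triplicate slides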
# [17] = biological target: Luciferin 4-monooxygenase (Photinus pyralis) (UniProt P08659); assay: inhibition of purified Photinus pyralis luciferase – biochemical, luminescence, purified enzyme, 2006 set, primary screen (AID 1141); settings: purified firefly luciferase, SteadyGlo luminescence, 30 min; higher = more signal, called active from +8 up or from −8 down;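 also: cell-free assay with purified firefly luciferase at 100 ng per well in PBS; test concentration not given here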
# Sequence of Luciferin 4-monooxygenase (Photinus pyralis) (P08659 whole entry, looked up): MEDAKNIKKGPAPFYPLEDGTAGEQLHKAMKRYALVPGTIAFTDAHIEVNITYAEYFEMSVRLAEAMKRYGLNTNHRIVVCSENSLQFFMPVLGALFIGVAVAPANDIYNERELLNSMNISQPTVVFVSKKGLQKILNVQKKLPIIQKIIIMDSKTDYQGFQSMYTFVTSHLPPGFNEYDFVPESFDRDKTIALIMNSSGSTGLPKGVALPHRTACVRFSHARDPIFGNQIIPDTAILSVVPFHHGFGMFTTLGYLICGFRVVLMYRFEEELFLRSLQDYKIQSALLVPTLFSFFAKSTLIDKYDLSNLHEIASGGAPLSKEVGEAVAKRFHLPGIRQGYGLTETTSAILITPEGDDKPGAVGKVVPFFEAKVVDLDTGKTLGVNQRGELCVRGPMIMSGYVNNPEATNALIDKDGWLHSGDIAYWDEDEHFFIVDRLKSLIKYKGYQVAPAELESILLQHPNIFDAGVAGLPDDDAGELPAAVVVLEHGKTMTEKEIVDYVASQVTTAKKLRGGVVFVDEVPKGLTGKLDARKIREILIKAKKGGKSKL
SMILES,composite z-score (Albumin (Bos taurus)),composite Z-score [1],composite z-score [2],composite z-score [3],composite z-score [4],composite z-score [5],composite z-score [6],composite z-score (Sam68 (KHDRBS1)),composite z-score [7],composite z-score [8],composite z-score [9],composite z-score [10],composite z-score [11],composite z-score [12],composite z-score [13],composite z-score [14],z-score [15],composite z-score (Lefty1),composite z-score [16],z-score [17]
C=CC[C@@H](OC(=O)Nc1ccc(SC)cc1)c1ccc(O)c(F)c1,-0.102,0.452 (inactive),-0.0647,-0.114,0.643,0.527,0.341,0.152,0.268,-0.0538,2.11,0.57,0.274,0.221,1.06,1.11,-1.12,0.394,0.904,-3.58 (inactive)
COc1ccc([Si](C)(C)[C@@H]2[C@@H](CCO)O[C@]3(C(=O)N(Cc4ccccc4)c4ccc(N5C(=O)c6cccc7cccc5c67)cc43)[C@H]2C)cc1,0.511,0.708 (inactive),-0.146,-0.155,-0.0746,1.25,-0.3,-0.239,-0.215,1.01,-0.435,-0.0814,0.15,-0.304,-0.384,-0.176,-0.0894,-0.52,0.342,-1.04 (inactive)
C=C(COC)/C(=C/C[C@H](OC(=O)c1ccncc1)c1ccccc1OCCO)c1cc(C(=O)OC)ccc1OC,0.601,0.614 (inactive),0.118,-0.11,0.752,1.2,0.0479,1.27,0.0156,0.784,0.717,1.06,0.319,0.148,1.17,0.66,0.416,1.32,0.925,-0.756 (inactive)
C=C[C@H](C)[C@H](OC(=O)Nc1ccc(SC)cc1)c1ccc(OCCO)cc1,0.548,2.78 (inactive),-0.0647,-0.0533,0.575,2.19,0.277,1.06,0.516,1.04,0.677,1.05,0.0085,0.519,0.376,1.2,-1.38,0.427,1.07,-7.94 (inactive)
C=CCNC(=O)[C@@H]1[C@H]2C(=O)O[C@H](c3ccccc3)[C@H](c3ccccc3)N2[C@H](c2ccccc2OCCO)[C@@]12C(=O)N(C(=O)OCCOC)c1ccc(C#CC3(O)CCCCCC3)cc12,0.351,0.0141 (inactive),0.11,-0.0708,0.354,2.15,0.618,1.29,0.755,1.07,0.713,1.22,0.894,0.905,1.34,0.924,-1.2,0.988,0.323,0.558 (inactive)
[N-]=[N+]=Nc1ccccc1C[C@]1(C(=O)O)COC(c2ccc(OCCCO)cc2)=N1,0.638,0.277 (inactive),0.0116,-0.0501,0.856,0.143,-0.165,-0.566,-1.31,-0.19,-0.047,-0.914,0.0699,-1.45,-0.224,-0.717,-0.991,-0.843,0.396,-13.9 (active)
CC(C)C(CO)N1C(=O)[C@@H]2C3C(=O)OCCC/C=C\[C@H]3OC23C=CCN(Cn2nnc4ccccc42)C(=O)[C@@H]13 (stereo not given in full),-0.37,-0.0983 (inactive),-0.256,-0.181,0.885,0.295,0.685,0.713,-0.81,-0.662,2.67,-0.233,-0.0444,-1.18,-0.0048,-1.08,-0.477,-0.0488,-0.422,-0.0817 (inactive)
O=C1OCCC=C[C@H]2OC34C=CCN(Cn5nnc6ccccc65)C(=O)[C@H]3N(CCCO)C(=O)[C@@H]4C12 (stereo not given in full),-0.841,-0.0287 (inactive),-0.353,-0.13,0.0109,-1.05,1.45,-0.674,-0.433,-1.2,-0.0275,-1.46,-0.519,-0.975,-0.676,-0.446,-0.9,-0.935,-0.0152,0.0251 (inactive)
C=CCC(OC(C)=O)[C@@H]1[C@@H](N(Cc2ccc(-c3cccc(C(F)(F)F)c3)o2)C(=O)c2ccc(-c3ccccc3)cc2)c2cc(OCCCO)ccc2N1C(=O)Cc1ccc2ccccc2c1 (stereo not given in full),-0.124,-0.274 (inactive),-0.149,-0.11,-0.177,0.453,-0.039,-0.421,-0.353,-0.0333,-0.0298,-0.504,0.0827,0.229,0.438,-0.482,0.0819,-0.175,-0.0916,0.429 (inactive)
COC(=O)C1(CC(C)C)C=C2C(=C(c3ccccc3)C(=O)C2C)CN1 (stereo not given),0.581,0.465 (inactive),1.31,0.54,0.502,2.15,0.407,-0.213,-0.521,-0.991,1.75,0.166,0.879,0.579,0.111,0.953,0.674,0.0364,0.663,0.53 (inactive)
COCCOC(=O)N1C(=O)[C@@]2(c3cc(C#CC4=CCCCC4)ccc31)[C@H](C(=O)Nc1nc3ccccc3s1)[C@H]1C(=O)O[C@H](c3ccccc3)[C@H](c3ccccc3)N1[C@@H]2c1ccc(O)cc1,0.817,2.58 (inactive),-0.0279,-0.166,0.661,1.68,0.61,1.31,0.408,1.18,0.174,1.21,1.38,0.362,1.39,1.7,-2.1,0.869,0.529,-1.5 (inactive)
